Assay results published in the supplement of paper PMC6555819.

What was measured:
Assay in all cases: PBM binding z-score (relative to random genomic background probes); higher = stronger binding; sequences stand for … in GC…GCGATTGACAGCGTAGAATGAAGG
[1] = system: FXR:RXRa (NR concentration 270 nM, RXRa partner concentration 90 nM)
Outline: (§1)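 Random background probes are the reference for binding z-scores. These scores derive from regression-normalized fluorescence on custom Agilent 4×180K protein-binding microarrays incubated 1 h with ligand-free nuclear receptor dimers. Binding was detected with antibodies against each partner (one per run).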

[2] = system: LXRa:RXRa (NR concentration 270 nM, RXRa partner concentration 90 nM)
Outline: as §1

[3] = system: LXRa homodimer (NR concentration 270 nM)
Outline: as §1

[4] = system: LXRb:RXRa (NR concentration 270 nM, RXRa partner concentration 90 nM)
Outline: as §1

[5] = system: LXRb homodimer (NR concentration 270 nM)
Outline: as §1

[6] = system: PPARa:RXRa (NR concentration 270 nM, RXRa partner concentration 90 nM)
Outline: as §1

[7] = system: PPARg:RXRa (NR concentration 180 nM, RXRa partner concentration 90 nM)
Outline: as §1

[8] = system: PPARg:RXRa 270nM:90nM, anti-RXR (NR concentration 270 nM, RXRa partner concentration 90 nM)
Outline: as §1

[9] = system: PPARg:RXRa 30nM:10nM, anti-RXR (NR concentration 30 nM, RXRa partner concentration 10 nM)
Outline: as §1

[10] = system: PPARg:RXRa 90nM:30nM, anti-RXR (NR concentration 90 nM, RXRa partner concentration 30 nM)
Outline: as §1

[11] = system: PPARg:RXRa DBDmut IVT, anti-RXR (DBD mutation: RXRa K156A/R161A, NR concentration 270 nM, RXRa partner concentration 90 nM)
Outline: as §1

[12] = system: PPARg:RXRa IVT, anti-PPARg (NR concentration 270 nM, RXRa partner concentration 90 nM)
Outline: as §1

[13] = system: PPARg DBDmut:RXRa IVT, anti-PPARg (DBD mutation: PPARg1 K132A/R137A, NR concentration 270 nM, RXRa partner concentration 90 nM)
Outline: as §1

[14] = system: PPARg DBDmut IVT, anti-PPARg (DBD mutation: PPARg1 K132A/R137A, NR concentration 270 nM)
Outline: as §1

[15] = system: PPARg homodimer (NR concentration 180 nM)
Outline: as §1

[16] = system: PXR:RXRa (NR concentration 270 nM, RXRa partner concentration 90 nM)
Outline: as §1

[17] = system: PXR homodimer (NR concentration 270 nM)
Outline: as §1

[18] = system: RARa:RXR (NR concentration 270 nM, RXRa partner concentration 90 nM)
Outline: as §1

[19] = system: RARa homodimer (NR concentration 270 nM)
Outline: as §1

[20] = system: RARb:RXRa (NR concentration 270 nM, RXRa partner concentration 90 nM)
Outline: as §1

Sequence	PBM binding z-score [1]	PBM binding z-score [2]	PBM binding z-score [3]	PBM binding z-score [4]	PBM binding z-score [5]	PBM binding z-score [6]	PBM binding z-score [7]	PBM binding z-score [8]	PBM binding z-score [9]	PBM binding z-score [10]	PBM binding z-score [11]	PBM binding z-score [12]	PBM binding z-score [13]	PBM binding z-score [14]	PBM binding z-score [15]	PBM binding z-score [16]	PBM binding z-score [17]	PBM binding z-score [18]	PBM binding z-score [19]	PBM binding z-score [20]
TAAATGAGGTTAAAGATCAGGGAACGTGGCGTCG	3.68	3.6	0.629	2.46	1.07	5.14	6.76	6.79	5.89	7.34	3.59	4.36	2.17	2.54	1.72	2.36	0.486	3.21	1.03	2.29
AGTATTAGTTGACTTAGGGCAACCGATACGACGC	0.048	0.00134	0.42	0.0482	0.3	0.128	0.82	0.435	0.448	0.623	-0.0999	0.548	0.229	1.16	0.56	0.237	0.692	0.353	1	1.12
CCTTACGGGTCAAGGTTATAGAACGGGTGGTACG	5.4	3.68	0.401	3	-0.0236	5.1	4.04	4.67	1.87	3.53	1.6	3.22	-0.135	-0.211	1.83	3.27	0.223	4.16	1	4.13
CCTATTAGTTCACCATAAGGGCAACCGAAGCTCG	1.35	2.07	0.985	1.29	0.844	1.67	0.515	0.652	-0.043	0.491	0.837	0.596	0.806	0.145	1.92	2.63	1.48	2.33	1.26	3.21
GCTCGGAGGACTAGGTCAGAGCTTTGTCCGTAGA	-0.693	-0.505	-1.09	-0.622	-1.5	0.919	0.339	1.04	-1.04	0.269	2.42	2.73	-1.06	-1.65	-0.329	-0.496	-0.984	-0.285	-1.53	1.27
ATCGAAAGGTCGTGAGGTGAGTATCCAGAAAGGC	5.07	4.11	0.195	3.04	0.388	4.97	4.11	4.31	1.14	2.9	0.293	2.48	1.2	1.27	1.41	3.13	0.135	4.25	0.545	3.93
ATCGAAAGGTCGACGATGTGAGTATACACCGTTT	3.67	3.02	-0.0144	2.55	0.246	4.4	2.46	2.71	0.896	1.84	0.505	1.37	0.994	1.25	1.43	2.29	0.0146	3.17	0.516	3.94
ATCGAAAGGTCGAGAGGTGAGTATACAGAAAGGC	4.46	3.02	-0.0292	2.63	0.274	4.33	3.42	3.44	1.69	2.47	-0.201	1.82	0.777	0.861	2.03	2.69	-0.031	3.73	0.105	3.88
TGTCAAAGTTCAATGGTAACGTAAGTATCCACAC	5.2	5.16	2.81	3.03	0.934	4.31	6.86	6.53	4.18	6.12	-0.339	3.53	0.89	1.61	2.42	3.89	2.86	2.38	1.11	4.58
CATAAAGGGTCAGCTAGGCCAGAGTAGGGACGGC	5.38	3.9	0.537	2.74	0.607	4.71	4.17	3.83	1.06	2.82	1.58	2.9	0.703	0.0542	2.26	2.18	-0.269	3.32	0.796	4.9
TCATATAGGTAAATGCTAGGTGAAAATCCGATCT	0.903	0.851	0.275	0.71	0.611	1.17	0.91	1.95	4.01	3.06	3.71	2.37	1.79	1.14	1.06	0.505	0.518	0.922	1.61	0.432
AATACAGGGCCATCGTAGGCCAGAGTACGCACAG	0.0639	0.221	-0.132	-0.283	-0.499	0.0726	0.954	-0.0465	-0.14	-0.0369	0.0782	0.608	0.846	-0.0733	-0.388	-0.255	-0.169	-0.00731	0.00973	0.931
TTTTGTAGATCAAAGGTTAAGAAAGCCGAAGCCT	1.35	2.03	0.327	2.09	0.386	5.08	9.51	8.59	8.23	9.36	1.61	3.98	0.975	1.12	1	2.05	-0.0288	3.17	0.339	2.07
ACTATTAGTTGACTTAGGGCAACCGATACGACGC	0.119	0.0991	-0.0501	0.277	0.41	0.0707	0.995	0.159	0.448	0.379	-0.304	0.722	1.07	1.09	-0.697	0.217	0.409	0.353	0.643	0.958
